Compounds with a hit are over-represented: about 2.1% of the library has one in this group of screens.
AF4-AF9 inh: blocks AF4 peptide binding to human AF9 | inhibition, % at 10 µM | AlphaScreen, biotin-AF4 peptide binding to FLAG-AF9 | hit rate 0.47% among 350,000 | AID 651704;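 active means every replicate reaching a set inhibition limit, whatever the replicate mean, cut at about 25% in these data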;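 further: 0% = plate neutral control median and 100% = total signal loss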
Target sequence (P42568 whole entry, looked up): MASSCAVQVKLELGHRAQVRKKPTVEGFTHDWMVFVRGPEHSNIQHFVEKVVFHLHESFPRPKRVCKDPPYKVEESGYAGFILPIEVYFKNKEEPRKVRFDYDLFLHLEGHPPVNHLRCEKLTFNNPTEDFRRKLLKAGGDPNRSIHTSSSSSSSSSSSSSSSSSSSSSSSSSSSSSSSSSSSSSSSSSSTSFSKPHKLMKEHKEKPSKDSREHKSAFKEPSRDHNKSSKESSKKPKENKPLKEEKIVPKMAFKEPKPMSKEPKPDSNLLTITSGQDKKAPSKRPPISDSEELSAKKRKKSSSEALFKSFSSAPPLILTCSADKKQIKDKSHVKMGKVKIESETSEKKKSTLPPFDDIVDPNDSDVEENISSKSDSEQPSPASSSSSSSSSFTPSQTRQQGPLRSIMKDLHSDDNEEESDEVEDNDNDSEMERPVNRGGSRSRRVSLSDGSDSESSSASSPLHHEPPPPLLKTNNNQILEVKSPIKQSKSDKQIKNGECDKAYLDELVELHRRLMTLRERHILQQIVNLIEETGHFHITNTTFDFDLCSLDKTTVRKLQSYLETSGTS
PGC1a acetyl inh: lowers PGC1a acetylation signal in U2OS cells. AlphaScreen anti-acetyl-lysine; with virally co-expressed GCN5 acetyltransferase. inhibition, % at 15.6 µM. hit rate 0.17% among 350,000. AID 651687;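 active means every replicate shows inhibition of at least 40%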;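 further: 0% = neutral control wells and 100% = positive control wells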
HIV Env fusion: blocks HIV Env-driven cell-cell fusion; HeLa-JRFL Env/CEM21 cell fusion, luciferase; inhibition, % at 12.3 µM; hit rate 1.1% among 360,000; AID 651610;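 active means mean replicate inhibition score of at least 50 and every replicate individually at or above 50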;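 further: 0% = plate neutral controls and 100% = maraviroc near 300 nM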
INS-1E GSIS act: primary screen for activators of insulin secretion dependent on glucose, INS-1E cells, GLuc reporter luminescence. INS-1E GLuc reporter insulin secretion, 2-3 h. activation, % at 16.6 µM. hit rate 0.61% among 370,000;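 active means lowest replicate activation of at least 40%, so every replicate reaches that level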;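 further: 0% = median of neutral control wells and 100% = median of IBMX positive control wells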
NSD2 HMT inh: inhibitors of human histone methyltransferase NSD2; inhibition, % at 12.5 µM; hit rate 0.54% among 310,000; AID 743445; NSD2 peptide methylation, AlphaScreen, 120 min; O96028; in the data active means inhibition above about 50%
Numbers without * were called inactive; x = not tested or not shown; [ ] = another dose, or the depositor's remark.

SMILES | AF4-AF9 inh | PGC1a acetyl inh | HIV Env fusion | INS-1E GSIS act | NSD2 HMT inh
CC(=O)N1CCC(C(=O)NCCOc2cccc(C)c2)CC1 | 26.4* | -3.3 | -2.4 | 7.7 | -1.4
CC1(C)CC(=O)C(C=NC2CCCCC2)=C(O)C1 | x | -14.0 | x | -2.2 | -1.1
O=C(c1cc(COc2cccc(C(F)(F)F)c2)on1)N1CCC(c2ccccc2)CC1 | -0.3 | x | 5.6 | -49.8 | -1.0
O=C(Nc1ccc(-c2nc3ccccc3o2)cc1)c1ccc2c(c1)OCO2 | 3.5 | -1.0 | x | 9.2 | -5.1
Cc1ccc(NC(=O)CN2C(=O)N/C(=C/c3ccc4c(c3)OCCO4)C2=O)cc1 | 0.4 | 6.1 | 4.0 | 2.6 | 1.0
CC(=O)C1=C(C)NC2=C(C(=O)c3ccccc32)C1c1ccccc1 (stereo not given) | 9.8 | -1.2 | 63.5* | 57.3 | 10.4
COc1ccc(N/C=C/C(=O)C(C)(C)C)cc1 | 0.4 | -3.4 | 10.4 | -2.5 | -2.3
COCCNc1nc2c(c(=O)n(C)c(=O)n2C)n1CCCc1ccccc1 | 1.1 | 5.6 | 31.1 | -3.4 | 16.6
COC(=O)C1=C(C)N(C)C(=NCc2ccc(C(F)(F)F)cc2)NC1c1ccc(C(F)(F)F)cc1 (stereo not given) | x | x | 31.9 | -5.1 | -1.3
O=C(NN=Cc1ccccc1Cl)c1cccc2ccccc12 | -8.6 | x | 2.8 | 80.3* | -1.0
C=CCn1c(SCC(=O)Nc2nc(C)cs2)nnc1C(NC(=O)c1ccccc1)C(C)C (stereo not given) | x | 1.6 | 111.8* | x | -0.1
CN(C)c1ccc(CNc2ccc3c(c2)ncn3C(C)(C)C)cc1 | 35.4* | x | 15.1 | -31.7 | 12.2
O=C(Nc1ccc2nsnc2c1)N1CCCCCC1 | x | -1.1 | -131.8 | x | -0.3
O=C(C[C@@H]1CC[C@H](NC(=O)Nc2ccccc2F)[C@@H](CO)O1)NCc1ccccc1 | 3.6 | -16.5 | 8.4[16.7 µM] | 3.2 | x
Cc1noc(C)c1NC(=O)N(C)C[C@H]1OCCCC[C@@H](C)Oc2ccc(NS(=O)(=O)c3ccc(F)cc3)cc2C(=O)N([C@H](C)CO)C[C@@H]1C | -3.0 | x | 59.9*[16.7 µM] | 20.8 | x
O=C(c1ccccc1O)N1N=C(C(F)(F)F)CC1(O)c1ccc([N+](=O)[O-])cc1 (stereo not given) | 11.7 | 9.4 | 58.7* | -21.4 | 10.7
Cc1ccc(C(=O)N/C(=C\c2ccc(-c3ccccc3[N+](=O)[O-])o2)C(=O)NCCN(C)C)cc1 | 22.2 | 1.0 | -14.4 | -9.4 | 8.3
CCOC(=O)c1c(NC(=O)CSc2nnnn2C)sc(C)c1-c1ccc(C)cc1 | x | -9.4 | 81.1* | 2.3 | 4.3
Cc1nccc(-c2cccc(N/N=C(\C#N)C(=O)c3ccccc3)c2)n1 | 2.0 | x | 24.6 | -52.2 | 5.6
C[C@@H]1CN([C@@H](C)CO)C(=O)c2cc(NC(=O)CCCN(C)C)ccc2O[C@@H](C)CCCCO[C@@H]1CN(C)Cc1ccc(C(F)(F)F)cc1 | 2.5 | 110.0* | -11.9[16.7 µM] | -2.8 | x
CN1c2ccc(C3=CCCCC3)cc2[C@H]2[C@H](CCN2C(=O)C2CC2)[C@@H]1CO | 68.8* | 38.5 | 97.8*[16.7 µM] | x | x
O=C(O)CN(Cc1ccccc1)S(=O)(=O)c1ccc2c(c1)OCCO2 | 0.9 | x | -14.7 | 9.7 | -2.6
CCOC(=O)C1C(=O)OC(C)(C)C1C(CC)C(=O)c1c(C)cc(C)cc1C (stereo not given) | -1.3 | -18.8 | 76.3* | -9.3 | -0.9
C=CCc1cccc(/C=N/NC(=O)CCC(=O)Nc2ccc(C)cc2)c1O | x | 2.1 | -12.9 | 225.3* | -1.5
Cc1cc(C(=O)COc2ccc(C#N)cc2)c(C)n1C1CC1 | -9.4 | -18.1 | 64.1* | 3.0 | 10.1
SMILES | AF4-AF9 inh | PGC1a acetyl inh | HIV Env fusion | INS-1E GSIS act | NSD2 HMT inh
O=S(=O)(NCCOc1ccccc1Cl)c1ccc2oc3ccccc3c2c1 | x | -11.3 | -128.5 | x | -1.7
O=C(c1cc(-c2ccc(Cl)cc2)on1)N1CCCCCC1 | 0.3 | x | -49.8 | 0.0 | -0.4
Cn1c(=O)[nH]c(=O)c2c1nc(NC1CCCC1)n2Cc1ccccc1 | 2.5 | 1.7 | -5.2 | 45.7* | 0.1
N#Cc1ccc(C(C(=O)NC2CCCCC2)n2c(=O)c(-c3ccco3)nc3ccccc32)cc1 (stereo not given) | x | x | 16.7 | -0.8 | x
C[C@@H]1CN([C@@H](C)CO)C(=O)c2cc(NC(=O)c3ccncc3)ccc2O[C@H]1CN(C)Cc1ccncc1 | -1.7 | 5.6 | 66.7*[16.7 µM] | -3.7 | x
O=C(CSc1nnc(SCc2cccc3ccccc23)s1)N/N=C/c1c[nH]c2ccccc12 | x | x | 36.9 | -16.4 | 0.1
CCN(CC)c1ccc(CNc2ccc3c(c2)ncn3CC)cc1 | 44.8* | x | 16.8 | -15.1 | 19.5
CC(C)CC#Cc1ccc2c(c1)O[C@H](CN(C)C(=O)C1CCCCC1)[C@@H](C)CN([C@@H](C)CO)S2(=O)=O | 3.6 | 34.8 | 22.1[16.7 µM] | 55.3* | x
Cc1ccc(C(=O)N2CCN3C(=O)c4ccccc4C23c2ccccc2)cc1 (stereo not given) | 2.2 | -0.6 | 10.9 | 41.7* | x
Cc1nc(N2CCN(C(=O)COc3ccccc3)CC2)c2c(C)c(C)sc2n1 | x | 17.0 | 61.5* | x | -1.9
COc1ccccc1-c1ccc2c(c1)O[C@@H](CN(C)S(=O)(=O)c1ccc(C)cc1)[C@@H](C)CN([C@H](C)CO)S2(=O)=O | -9.5 | -13.3 | 28.0[16.7 µM] | 5.3 | x
O=C(Nc1nnc(CC(c2ccccc2)c2ccccc2)s1)c1ccco1 | x | -8.4 | -42.8 | x | -1.2
CC(=O)Nc1ccc(S(=O)(=O)NCc2cccnc2)cc1 | x | x | -40.1 | -7.4 | -1.8
O=C(NC(c1ccccc1)C(Cl)Cl)c1ccccc1 (stereo not given) | x | x | 3.9 | 2.2 | 3.9
C[C@H]1CCCCO[C@H](CN(C)Cc2ccc(C(F)(F)F)cc2)[C@@H](C)CN([C@@H](C)CO)C(=O)c2cc(NC(=O)c3ccccc3)ccc2O1 | -1.3 | 9.9 | 59.4*[16.7 µM] | -22.8 | x
COc1ccc2sc3c(=O)[nH]c4ccccc4c3c2c1 | x | 12.4 | x | 103.2* | 0.7
N#C[C@@H]1[C@H](c2ccc(-c3cccc(F)c3)cc2)[C@H](CO)N1C(=O)c1cccnc1 | 1.3 | 5.9 | 66.5*[16.7 µM] | -31.1 | x
CC[N+]1(C)CCC(O)(/C=C/c2ccccc2)C(C(=O)/C=C/c2ccccc2)C1 (stereo not given) | -2.2 | -31.8 | -62.0 | 80.0* | 32.8
N#C/C(=C/c1cccn1-c1cccc(C(=O)O)c1)c1ccc(Cl)cc1 | -2.0 | -0.3 | 10.4 | 5.2 | x
N#Cc1c(NC(=O)CSc2ncc(-c3ccccc3)n2CC2CCCO2)sc2c1CCCC2 (stereo not given) | x | 4.9 | 67.5* | x | -2.2
CN1CC(c2ccc(Cl)c(Cl)c2)[C@@]2(COc3ccccc3C2=O)[C@@]12C(=O)Nc1ccccc12 (stereo not given in full) | x | -7.1 | 103.1* | x | -0.1
COc1ccc(CNc2ncnc3c2[nH]c2ccccc23)cc1 | -2.8 | -20.0 | 22.2 | -35.9 | 4.1
CN(Cc1cn(-c2ccccc2)nc1-c1ccc2c(c1)OCO2)Cc1nccn1C | 33.5* | x | 10.0 | 13.2 | 4.9
COc1cccc(-c2cnc3c(c2)C(=O)N([C@H](C)CO)C[C@@H](C)[C@@H](CN(C)Cc2ccc(C(=O)O)cc2)O3)c1 | -6.1 | 11.1 | -14.1[16.7 µM] | 3.3 | x

Source: PubChem BioAssay (Broad Institute)
